Compound activity (PubChem BioAssay)
Compounds with a hit are over-represented: about 5.2% of the library has one in this group of screens.
ALR inh: inhibitors of human sulfhydryl oxidase ALR. purified ALR, DTT oxidation, H2O2 HRP-luminol luminescence. inhibition, % (concentration not given with the values). 3.8% of 290,000 active. AID 485317;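 active means mean replicate inhibition above about 79%, with every replicate also reaching it, limit read from the data; inconclusive means only one of the two criteria met; inactive means mean below limit and not every replicate reaching it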
Target sequence (P55789 whole entry, looked up): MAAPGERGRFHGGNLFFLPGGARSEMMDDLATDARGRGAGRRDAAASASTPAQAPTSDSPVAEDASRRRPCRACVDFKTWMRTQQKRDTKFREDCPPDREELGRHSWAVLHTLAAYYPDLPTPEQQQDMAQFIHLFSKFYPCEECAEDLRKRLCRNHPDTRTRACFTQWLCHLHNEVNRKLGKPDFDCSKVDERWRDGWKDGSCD
APOBEC3G inh: inhibitors of human APOBEC3G DNA deaminase | inhibition, % at 20 µM | 0.28% of 330,000 active | Q9HC16 | recombinant A3G, ssDNA deamination FAM/TAMRA fluorescence;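 active means inhibition of at least 40% at 20 µM, with no more than 30% in the related APOBEC3A deaminase screen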;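 further: plate controls were DMSO wells with A3G for no effect and wells lacking A3G enzyme for full effect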
Target sequence (Q9HC16 whole entry, looked up): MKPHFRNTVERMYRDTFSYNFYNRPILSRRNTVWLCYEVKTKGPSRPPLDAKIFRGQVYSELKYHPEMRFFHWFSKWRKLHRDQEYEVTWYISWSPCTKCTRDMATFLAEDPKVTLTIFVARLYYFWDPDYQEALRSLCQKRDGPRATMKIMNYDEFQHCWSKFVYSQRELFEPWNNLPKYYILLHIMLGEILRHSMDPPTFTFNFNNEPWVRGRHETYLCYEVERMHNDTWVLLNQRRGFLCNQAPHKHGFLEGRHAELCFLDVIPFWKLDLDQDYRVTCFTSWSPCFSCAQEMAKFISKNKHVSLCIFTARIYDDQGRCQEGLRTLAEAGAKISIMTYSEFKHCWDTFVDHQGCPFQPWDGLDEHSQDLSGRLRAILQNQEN
APOBEC3A inh: inhibitors of human APOBEC3A DNA deaminase; recombinant A3A, FAM/TAMRA ssDNA deamination fluorescence; inhibition, % at 20 µM; 0.41% of 330,000 active; AID 493011;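 active means at least 40% inhibition at 20 µM here, with at most 30% in a related deaminase screen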;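 further: plate controls were A3A with DMSO for no effect and wells lacking A3A enzyme for full effect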
M18AAP inhibitor: PfM18AAP enzyme inhibition; recombinant PfM18AAP, H-Glu-NHMec fluorogenic cleavage; inhibition, % at 7.35 µM; 1.2% of 290,000 active;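 active means inhibition above the campaign mean inhibition over all tested compounds plus 3 SD, cut at about 28% in these data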;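 further: 0% = plate median of test compound wells and 100% = 2 mM ZnCl2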
NRP1-CendR mod: modulators of CendR peptide binding to human neuropilin-1. inhibition, % at 25 µM. 0.85% of 360,000 active. O14786. FAM-RPARPAR peptide binding to NRP-1, fluorescence polarization;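 active means inhibition or corrected inhibition above about 18%, plus a signal ratio from 0.5 to 1.5, limit read from the data, passing the limit was not always enough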
CR mimetic SO: yeast age-related superoxide inhibition as caloric restriction mimetic. S. cerevisiae aged cells, superoxide DHE fluorescence; hits give low values. superoxide response (% of plate mean), % at 10 µM. 0.18% of 330,000 active. AID 2690;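 active means superoxide response under a set limit, about three screen SD below normal, cut at about 65% in these data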;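 further: yeast aged for seven days with compound at 30 °C before DHE staining; 100% = average MFI of all compound-treated wells on the plate with controls excluded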
Active calls of the source: *; ? = inconclusive; . = no result shown.

SMILES | ALR inh | APOBEC3G inh | APOBEC3A inh | M18AAP inhibitor | NRP1-CendR mod | CR mimetic SO
CCOc1ccc(CN(C)CC(=O)NCc2ccc(F)cc2)cc1 | -1 | -9 | -3 | -14 | 9 | 84
O=C1c2ccccc2NC(c2cccnc2)N1c1ccccc1F (stereo not drawn) | 0 | 4 | 1 | 3 | -13 | 114
Cc1ccc2c(CC(=O)Nc3c(C)n(C)n(-c4ccccc4)c3=O)coc2c1 | -3 | -2 | 1 | -7 | -10 | 107
CN(CCO)CC(O)CN(c1ccccc1)c1ccccc1 (stereo not drawn) | 99* | 0 | -3 | 6 | -2 | 91
Cc1cccc(NC(=O)Cn2c(O)c(N=NC(=O)c3ccccc3O)c3ccccc32)c1 | -4 | 4 | 3 | -5 | -9 | 93
COc1cccc2c(=O)n(CC(=O)Nc3ccccc3)ccc12 | -9 | 0 | -1 | 7 | 1 | 91
CC(=O)N1CCN(Cc2nc3cc(NC(=O)c4ccc(F)cc4)ccc3n2C)CC1 | -47 | -11 | 0 | -4 | 1 | 96
CC(Nc1ccccc1)c1cc(Cl)ccc1O (stereo not drawn) | 99* | -4 | -2 | 0 | -2 | 80
Cn1c(SCC(=O)C(C)(C)C)nnc1-c1ccc(F)cc1 | 4 | -6 | -2 | -13 | -2 | 81
O=[N+]([O-])c1ccc(-c2cn(-c3ccccc3)c(=S)[nH]2)cc1 | -2 | -3 | 0 | 27 | 6 | 92
CC(C)(C)n1cnc2cc(NC(=O)c3cccs3)ccc21 | 1 | -12 | 2 | 4 | 2 | 108
CCOC(=O)c1c(C)oc2c1c(C=NCCO)c(O)c1ccccc12 | . | . | . | 8 | 35* | .
Cc1cc2c(=O)n(C)c(SCC(=O)Nc3ccccc3)nc2s1 | 2 | -13 | 3 | -5 | -3 | 83
COc1cc(-c2nnc(SCC(=O)Nc3ccc(C(=O)O)cc3)o2)cc(OC)c1OC | . | -8 | -2 | . | 31* | 81
COc1ccc2c(-c3ccccc3)cc(SC(C)C(N)=O)nc2c1 (stereo not drawn) | 11 | -10 | -2 | -7 | 29* | 92
CN(C)CCSc1nc(N)c2c3c(sc2n1)CN(C)CC3 | 99* | 25 | 8 | -8 | -17 | 107
CCCOc1ccc(NC(=O)c2c(-c3ccccc3)noc2C)cc1 | 11 | -3 | -2 | 3 | -6 | 92
COc1ccc(N2CCN(C(=O)Nc3ccccc3Cl)CC2)cc1 | 87* | -9 | -3 | 0 | 9 | 104
CC(Nc1ccc2ccccc2c1)C(=O)N/N=C/c1ccncc1 (stereo not drawn) | . | -8 | -7 | . | 25* | 92
COC(=O)CC1C(=O)NCCN1C(=S)Nc1ccc(F)cc1 (stereo not drawn) | 0 | -2 | -4 | 4 | 36* | 111
O=[N+]([O-])c1cccc(/C=N/n2cnnc2)c1O | -40 | -6 | 4 | 11 | 5 | 103
CC(C)NCC(O)c1ccc2ccccc2c1 (stereo not drawn) | 8 | -4 | 4 | . | 7 | 95
OC(CN1C2=NCCN2c2ccccc21)c1ccccc1 (stereo not drawn) | 7 | 2 | 3 | -2 | -16 | 95
CC(C)(C)OC(=O)Nc1ncnc2c1ncn2C1OC(CO)C2OC(C)(C)OC21 (stereo not drawn) | 8 | -4 | -2 | 3 | -4 | 97
CCOC(=O)N1CCC2CC1c1cc(-c3cccc(OC)c3)ccc12 (stereo not drawn) | . | . | . | . | 10 | .
SMILES | ALR inh | APOBEC3G inh | APOBEC3A inh | M18AAP inhibitor | NRP1-CendR mod | CR mimetic SO
CCOC(=O)N1CCN(c2ccccc2O)CC1 | 99* | -1 | -3 | 26 | 10 | 99
COc1ccc(NC(=O)c2ccco2)cn1 | . | -13 | -6 | 7 | 26* | 97
COc1cc2ccccc2nn1 | 3 | -4 | 2 | -1 | 6 | 85
COC(=O)C1CCN(C(=O)CCC2CCCCC2)CC1 | -13 | 2 | 3 | -5 | 10 | 97
CCC(O)CC(C(=O)NNc1ccccc1)C(=O)NNc1ccccc1 (stereo not drawn) | 99* | 16 | -3 | 10 | 11 | 98
CCOCc1c(C(=O)Nc2ccc(OC)nc2)oc2ccccc12 | -21 | -1 | 19 | 1 | -2 | 109
CCc1nnc(SCC(=O)Nc2ccccc2Cl)nc1CC | 98* | -5 | 9 | -2 | 7 | 96
Cc1csc(C)[n+]1CC(=O)c1ccccc1 | -18 | -2 | -4 | -7 | 1 | 88
O=C(CSc1ccccn1)N/N=C/C=C/c1ccccc1 | -11 | -4 | 0 | -3 | 22* | 94
COC(=O)C1C(O)=C(C=Nc2ccc(N)cc2)C(=O)CC1(C)C (stereo not drawn) | 26 | -2 | -5 | 15 | 11 | 95
COc1ccc(C2c3[nH]c4ccccc4c3C[C@H]3C(=O)N(c4ccccc4C(=O)N4CCC[C@H]4C(=O)O)C(=O)N23)cc1 (stereo partly drawn) | 98* | -1 | 3 | 5 | -18 | 85
CCCCn1nnnc1C1(C)CCC(=O)N1Cc1cccs1 (stereo not drawn) | . | . | . | . | 3 | .
CC1(C)c2ccccc2C(=O)c2ccccc21 | . | . | . | . | 34* | .
Cc1ccc2c(c1)-n1c(nc3cc(F)ccc3c1=O)C(Cc1ccccc1)NC2=O (stereo not drawn) | 3 | -11 | -3 | . | . | 105
CCC1(c2ccc(F)cc2)NC(=O)N(CC(=O)Nc2cccc(S(=O)(=O)N3CCCCC3)c2)C1=O (stereo not drawn) | -5 | -5 | 1 | . | 31* | 99
C=CCc1ccc(OCCn2nnc3ccccc32)c(OC)c1 | -3 | 24 | -3 | 4 | 27* | 99
Cc1ccccc1-n1c(C)nnc1SC(C)C(=O)NCC1CCCO1 (stereo not drawn) | . | -6 | -4 | . | -1 | 79
C/C(=N\NC(=O)c1nc2ccccn2c1C)c1ccco1 | 2 | 0 | 3 | -3 | -1 | 100
O=C(NNc1cc(Cl)ccc1Cl)c1c(F)cccc1Cl | 28 | -11 | -1 | 19 | -1 | 91
Cc1ccc(NC(=O)CN(C2=NC3CS(=O)(=O)CC3S2)c2ccccc2)cc1 (stereo not drawn) | . | . | . | . | 4 | .
CCOC(=O)C1CCCN(C2=NC(=O)/C(=C/c3ccc(OC)cc3OC)S2)C1 (stereo not drawn) | 13 | 13 | 2 | 28* | -13 | 102
C/C(=N\Nc1ccccn1)c1cccs1 | 99* | -10 | 1 | 9 | 0 | 97
CCCCC[C@H](C)N1C[C@H](COCc2ccccc2)Oc2cc(N3CC[C@H](O)C3)ccc2S1(=O)=O | . | . | . | . | 1 | .
CC1(C)CN(C2CCCCC2)C(=O)[C@H]1CC(=O)Nc1ccccc1 | . | . | . | . | -6 | .
O=C1C(=NO)CC(c2ccccc2)N1c1ccccc1 (stereo not drawn) | . | . | . | . | 7 | .
